From ChEMBL document CHEMBL3988442, “University of Dundee, Small-Polar-MMV Screening Library” (2021) come the findings set out here.

The target in test [1] is T1, Aspartate--tRNA(Asp/Asn) ligase (Mycobacterium tuberculosis (strain ATCC 25618 / H37Rv)) (UniProt P9WFW3). Further: in the data most compounds retested in dose-response had high values.
T1 sequence (whole entry): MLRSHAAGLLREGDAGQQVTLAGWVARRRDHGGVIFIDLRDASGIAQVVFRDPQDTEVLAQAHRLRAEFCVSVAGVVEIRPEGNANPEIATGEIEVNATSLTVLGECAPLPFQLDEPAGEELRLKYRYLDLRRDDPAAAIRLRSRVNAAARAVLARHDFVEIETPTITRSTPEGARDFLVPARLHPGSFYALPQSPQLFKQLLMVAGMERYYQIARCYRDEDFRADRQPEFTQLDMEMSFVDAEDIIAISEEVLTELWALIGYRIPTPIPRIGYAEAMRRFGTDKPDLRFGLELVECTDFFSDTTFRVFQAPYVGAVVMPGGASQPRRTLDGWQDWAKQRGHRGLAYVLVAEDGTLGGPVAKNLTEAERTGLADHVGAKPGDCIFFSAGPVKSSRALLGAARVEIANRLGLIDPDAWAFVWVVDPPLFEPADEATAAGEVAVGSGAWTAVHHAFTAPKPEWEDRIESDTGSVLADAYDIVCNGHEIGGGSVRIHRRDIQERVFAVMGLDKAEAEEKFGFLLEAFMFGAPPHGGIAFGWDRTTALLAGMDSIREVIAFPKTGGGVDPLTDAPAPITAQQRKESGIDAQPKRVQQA
The experiment in a line: Assay for Asp RNA synthetase-1 from Mycobacterium tuberculosis. It counts as functional. Also on record: scale not given: direction of the effect not stated beside the values. As to conditions: 30 µM.

Test [2] concerns the target Shiga toxin 2 (Escherichia coli O157:H7) (UniProt P09385+P09386). The experiment in a line: E. coli 0.157:H7 Shiga Toxin SOP - stx2 screening assay. It counts as functional. Also on record: scale not given: direction of the effect not stated beside the values. The settings on record: 30 µM.

Take `O=C(CCc1ccc(O)cc1)N1CCC(Cc2ccc(CO)cc2)C1` (configuration not stated): the figures for the Percent Effect in test [1] and in test [2] were -0.39% and -14.8%, respectively.

With `N#Cc1cc(NS(=O)(=O)c2ccc(C(=O)O)cc2F)ccc1F`, the Percent Effect in test [1] was 2.89%; in test [2], 9.05%.

Consider `Cc1nn2c(N3CCC(O)CC3)cc(-c3ccccc3)nc2c1C`, for which the Percent Effect is 1.19% in test [1] and 7.56% in test [2].

Take `COc1ccccc1N1CCC(CNCc2cccc(C#N)c2)C1` (configuration not stated): the Percent Effect was 13.3% in test [1] and 2% in test [2].

For `COc1ccc(CNC(=O)Nc2cccnc2N2CCCC2)cc1O`, the Percent Effect in test [1] is 0.235%; in test [2], 10.6%.

As for `Cc1cnn(CC2CN(CCN3CCCC3=O)CCO2)c1` (configuration not stated), the results for the Percent Effect in test [1] and in test [2] were -4.53% and 8.14%, respectively.

As to `CCN(CC)C(=O)Cn1ccc2cc(NC(=O)C3CC3)ccc21`, the Percent Effect is -1.5% in test [1] and -4.48% in test [2].

As for `CC(NC(=O)CCCOc1ccccc1)c1nnc2n1CCCCC2` (configuration not stated), the Percent Effect was found to be 4.5% in test [1] and 19.8% in test [2].

For `Cc1noc(C)c1CN1C(=O)[C@H]2CC[C@@H]1CN(Cc1cccnc1N)C2`, the Percent Effect is 3.56% in test [1] and -24.1% in test [2].

As to `CSCCC(CO)NC(=O)c1sc(-c2ccccc2Cl)nc1C` (configuration not stated), the Percent Effect is -2.58% in test [1] and -30.8% in test [2].

On to `CC(C)(C)c1ccc(C2(C(=O)NCCS(N)(=O)=O)CC2)cc1`, for which the Percent Effect is 13.3% in test [1] and -15.1% in test [2].

With `Cc1cc(C)n(C2CCCN(C(=O)CCNS(C)(=O)=O)C2)n1` (configuration not stated), the results for the Percent Effect in test [1] and in test [2] were -0.16% and -20%, respectively.

Turning to `Cn1ccc(C(=O)NCc2cccc(N3CCCCC3=O)c2)cc1=O`, the figures for the Percent Effect in test [1] and in test [2] were 0.417% and -29.6%, respectively.

`CS(=O)(=O)NC[C@]12COC[C@H]1CN(C(=O)C1CCCCC1)C2`: the Percent Effect in test [1] is 7.93%; in test [2], -3.53%.

Consider `Cc1cn(CC(=O)NC2CCN(C(=O)C3CC3)CC2)c2ccccc12`, for which the Percent Effect turned out to be 2.13% in test [1] and 6.97% in test [2].

Consider `Cc1cc(CN(C)C(=O)c2ccnc(N(C)C)c2)no1`, for which the Percent Effect in test [1] is -3.84%; in test [2], -18.4%.

For `Cc1cc(OCC(=O)N2CCCC(c3ccn[nH]3)C2)no1` (configuration not stated), the Percent Effect in test [1] was -5.07%; in test [2], 2.75%.

In the case of `CN1CCN(CC2CC2)C(=O)c2cnc(N3CCCCC3)nc21`, the Percent Effect in test [1] is 3.69%; in test [2], -8.64%.

`Cc1cc(C(=O)NCc2ccccn2)no1`: the Percent Effect in test [1] was -4.62%; in test [2], -0.424%.

As for `CC(O)CNC(=O)NCc1cccnc1OC1CCCC1` (configuration not stated), the Percent Effect in test [1] is -4.34%; in test [2], -12.4%.

For `CCn1cnnc1CNC(=O)NC(C)c1cccs1` (configuration not stated), the Percent Effect in test [1] was 0.243%; in test [2], -10.2%.

For `O=C1NC2(CCN(Cc3cccnc3)CC2)CC1c1ccncc1` (configuration not stated), the figures for the Percent Effect in test [1] and in test [2] were 7.31% and -19.6%, respectively.

Turning to `Nc1nc2nc(C3CCCN(C(=O)c4cscn4)C3)ccc2s1` (configuration not stated), the Percent Effect is 0.603% in test [1] and -35.5% in test [2].

In the case of `CCN1CCN(c2nc(C(C)C)nc3c(C)nn(CC)c23)CC1`, the Percent Effect was -2.11% in test [1] and -52.4% in test [2].

For `CCn1nnc2c1C(COC)CN(Cc1cccs1)C2` (configuration not stated), the Percent Effect was -3.5% in test [1] and 5.25% in test [2].

As for `CCS(=O)(=O)N1Cc2nccn2CC(COc2cccnc2)C1` (configuration not stated), the Percent Effect was -1.75% in test [1] and -12.5% in test [2].

Take `Cc1cnc(C(=O)N2CCCC(n3ccnc3C)C2)cn1` (configuration not stated): the Percent Effect in test [1] was -3.23%; in test [2], -18.1%.

As for `Cc1cc(C)n(CC2CCCN2CCCS(N)(=O)=O)n1` (configuration not stated), the Percent Effect in test [1] was -0.589%; in test [2] it was -25.1%.

Regarding `CCC(=O)N(C)CC(=O)Nc1ccc(Br)cn1`, the Percent Effect in test [1] was -3.04%; in test [2] it was -18.8%.

Turning to `CNC(=O)C1(CCCc2cccnc2)CCCCN1` (configuration not stated), the Percent Effect in test [1] came out at 0.849%; in test [2] it was 0.867%.

With `CC(C)(C)NC(=O)C1CSCN1S(=O)(=O)c1cccc(F)c1` (configuration not stated), the figures for the Percent Effect in test [1] and in test [2] were 10.2% and -19.4%, respectively.

In the case of `Cc1ccccc1CNc1nc(O)cc(C2CC(=O)N(C)C2)n1` (configuration not stated), the Percent Effect was -2.9% in test [1] and 0.153% in test [2].

On to `Cc1cc(C(C)NC(=O)N2CCC(n3cncn3)CC2)c(C)s1` (configuration not stated), for which the Percent Effect in test [1] is 0.6%; in test [2] it was 6.48%.

As to `CC(C)c1nccn1C1CCCN(C(=O)c2ccnc(N(C)C)c2)C1` (configuration not stated), the Percent Effect was 2.16% in test [1] and -29.7% in test [2].

Take `CN(C)C1CCN(C(=O)NCc2ccc(Cn3cncn3)cc2)CC1`: the values for the Percent Effect in test [1] and in test [2] were -3.07% and -19.9%, respectively.

As for `COc1ccc(-c2nnc(SC(C)C(=O)NC3CC3)[nH]2)c(OC)c1` (configuration not stated), the figures for the Percent Effect in test [1] and in test [2] were 2.19% and 7.63%, respectively.

Regarding `CN1CCN(C(=O)[C@H]2C[C@@H]3CCN(c4ncc(F)cn4)C[C@@H]3O2)CC1`, the Percent Effect was -1.43% in test [1] and -18.9% in test [2].

Take `c1csc(-c2nc(CN3CCOC(Cn4cncn4)C3)cs2)c1` (configuration not stated): the Percent Effect is -6.66% in test [1] and 31.4% in test [2].

Regarding `Cc1nccc(CN2CC[C@H](Oc3cccc(F)c3)[C@@](C)(O)C2)n1`, the figures for the Percent Effect in test [1] and in test [2] were -0.368% and -25.4%, respectively.

For the molecule `CC(C)(C)C(=O)NCCC(=O)NS(=O)(=O)c1ccc2c(c1)OCCO2`, the Percent Effect was -10.1% in test [1] and 0.645% in test [2].

Consider `OC1(Cn2ccc3ccncc32)CCN(Cc2ccccn2)CC1`, for which the values for the Percent Effect in test [1] and in test [2] were -0.402% and -26.5%, respectively.

Consider `C=Cc1ccc(C(=O)N2CCCC(Nc3ccc(F)cc3)C2)cc1` (configuration not stated), for which the results for the Percent Effect in test [1] and in test [2] were -0.502% and -4.33%, respectively.

Turning to `CC(=O)NCC(=O)N1CC[C@H](OCC2CC2)[C@@H]1Cc1cccnc1`, the results for the Percent Effect in test [1] and in test [2] were 1.14% and 5.09%, respectively.

Regarding `CCc1nnc(CNCC2CCN(CC(O)c3ccccc3)CC2)o1` (configuration not stated), the Percent Effect in test [1] was -2.95%; in test [2] it was -40.8%.

In the case of `CC(C)(C)c1ncc(C(=O)NCCS(N)(=O)=O)s1`, the Percent Effect is -1.74% in test [1] and 28.8% in test [2].

As for `Cc1occc1C(=O)N1CCCC2(CCN(CCN3CCCC3)C2=O)C1` (configuration not stated), the Percent Effect was 1.84% in test [1] and -29.2% in test [2].

Turning to `CC(C)c1nnc2n1CCN(CC(=O)Nc1sccc1C#N)C2`, the Percent Effect in test [1] was found to be 8.51%; in test [2], 16.9%.

As to `CC(C)c1ncncc1C(=O)N1CCCN(Cc2cccs2)CC1`, the Percent Effect in test [1] is -3.79%; in test [2], 6.52%.

For `Cc1nc(CCNC(=O)C2CC(=O)N(C(C)(C)C)C2)sc1C` (configuration not stated), the Percent Effect is 1.05% in test [1] and -3.12% in test [2].

On to `COc1ccc(CN2C[C@@H]3OCCN(CC4CCCO4)[C@@H]3C2)cc1` (some centres not stated), for which the Percent Effect in test [1] was -0.535%; in test [2], -4.29%.

For the molecule `CCN(CC)Cc1ccc(C(=O)N2CCCCC2Cn2cccn2)o1` (configuration not stated), the Percent Effect in test [1] amounted to 3.47%; in test [2] it was 1.31%.
